Assay results: PubChem BioAssay (EPA / NIEHS)
Activity calls are given as the source filed them. How the source made its calls: active means hit-call score of the fitted dose curve at least 0.9, where 1 is the maximum; inactive means score below 0.9.

Legend:
[1] = target: Bile acid receptor (Homo sapiens) (UniProt Q96RI1); test: ATG_IR1_CIS: Attagene CIS-FACTORIAL HepG2 Assay for human Nuclear Receptor Subfamily 1 Group H Member 4 (NR1H4), IR1 submotif (AID 2282946); conditions: IR1 reporter transcription, actives raise or lower the signal
Summary of the method: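 HepG2 cells transiently transfected with multiple cis-promoter-driven reporter units to measure endogenous transcription factor activity; 24 h exposure. Reporter mRNA read by RT-PCR, FAM labelling, HpaI digestion and capillary electrophoresis. Bidirectional fit versus DMSO.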

[2] = ATG_GRE_CIS: Attagene CIS-FACTORIAL HepG2 Assay for human Glucocorticoid Response Elements (GRE) (AID 2282947); conditions: HepG2 GRE cis-reporter, Attagene multiplex mRNA; actives raise or lower the signal
Summary of the method: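 Endogenous transcription factor activity is read through cis-element reporter constructs transiently transfected into HepG2 cells. After 24 h treatment, labelled RT-PCR products are resolved by capillary electrophoresis; DMSO sets baseline for bidirectional curve fitting.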

[3] = ATG_ISRE_CIS: Attagene CIS-FACTORIAL HepG2 Assay for human Interferon Regulatory Factor 1 (IRF1) binding to an Interferon-Stimulated Response Element (ISRE) (AID 2282948); conditions: HepG2 ISRE cis-reporter (Attagene), mRNA transcription readout; actives raise or lower the signal
Summary of the method: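 Quantitation relies on labelled RT-PCR fragments separated by capillary electrophoresis. Human HepG2 cells bearing cis-promoter reporter constructs were treated 24 h; DMSO served as baseline for bidirectional fitting.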

[4] = ATG_M_32_CIS: Attagene CIS-FACTORIAL HepG2 Assay for M32 Transcription Factor (Internal Marker) (AID 2282949); conditions: HepG2 Attagene cis-factorial M32 reporter, mRNA; actives raise or lower the signal;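 further: background control marker of the multiplexed CIS panel rather than a real target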
Summary of the method: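 Internal background marker read-out: RT-PCR/capillary electrophoresis fluorescence of reporter transcripts from transiently transfected HepG2 cells after 24 h chemical exposure. Activity fitted bidirectionally relative to DMSO negative control.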

[5] = ATG_M_06_CIS: Attagene CIS-FACTORIAL HepG2 Assay for M06 Transcription Factor (Internal Marker) (AID 2282950); conditions: HepG2 Attagene CIS-FACTORIAL M06 internal marker reporter; actives raise or lower the signal
Summary of the method: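 Steps: transfect HepG2 with multiplexed cis-element reporter constructs; dose chemical 24 h; extract RNA with DNase treatment; reverse-transcribe, PCR-amplify, 6-FAM label, HpaI digest; separate fragments by capillary electrophoresis. Activity fitted both directions versus DMSO.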

[6] = target: Hypoxia-inducible factor 1-alpha (Homo sapiens) (UniProt Q16665); test: ATG_HIF1a_CIS: Attagene CIS-FACTORIAL HepG2 Assay for human Hypoxia Inducible Factor 1 (HIF1A) (AID 2282951); conditions: HepG2 Attagene cis-factorial HIF1a reporter transcription; actives raise or lower the signal
Summary of the method: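 Dosed 24 h, transfected HepG2 cells yielded total RNA whose reporter transcripts were RT-PCR-amplified and sized by capillary electrophoresis using fluorescent labelling; DMSO defined baseline, with gain and loss of signal both fitted.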

[7] = target: Hepatocyte nuclear factor 6 (Homo sapiens) (UniProt Q9UBC0); test: ATG_HNF6_CIS: Attagene CIS-FACTORIAL HepG2 Assay for human Hepatocyte Nuclear Factor 6 (HNF6) (AID 2282952); conditions: HepG2 Attagene cis-factorial HNF6 reporter transcription; actives raise or lower the signal
Summary of the method: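 HepG2 cells transiently transfected with cis-element-driven multiplexed reporter units measuring endogenous transcription factor activity. After 24 h exposure, reporter mRNA quantified by RT-PCR, FAM-labelled fragments and capillary electrophoresis; bidirectional fitting versus DMSO.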

[8] = target: Heat shock factor protein 1 (Homo sapiens) (UniProt Q00613); test: ATG_HSE_CIS: Attagene CIS-FACTORIAL HepG2 Assay for human Heat Shock Transcription Factor 1 (HSE) (AID 2282953); conditions: HepG2 HSE cis-reporter, Attagene RNA transcription; actives raise or lower the signal
Summary of the method: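 Cells were transfected with cis-element-driven reporter constructs, dosed for 24 h, then total RNA was reverse-transcribed and reporter cDNA amplified, FAM-labelled and digested with HpaI. Fragments were resolved by capillary electrophoresis; gain or loss was fitted against DMSO.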

[9] = ATG_MRE_CIS: Attagene CIS-FACTORIAL HepG2 Assay for human Metal Responsive Element (MRE) (AID 2282954); conditions: HepG2 MRE cis-reporter transcription, Attagene multiplex; actives raise or lower the signal
Summary of the method: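 Fluorescent reporter fragments separated by capillary electrophoresis give mRNA induction for the MRE unit after 24 h treatment of transfected HepG2 cells. Endogenous transcription-factor activity is read; DMSO serves as negative control and baseline.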

[10] = ATG_PBREM_CIS: Attagene CIS-FACTORIAL HepG2 Assay for human Phenobarbital-responsive Enhancer Module (PBREM) (AID 2282955); conditions: HepG2 PBREM cis-reporter, Attagene multiplexed transcription; actives raise or lower the signal
Summary of the method: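 Transfected liver-derived HepG2 cells exposed 24 h; PBREM reporter transcript quantified via RT-PCR and capillary electrophoresis, with activity in either direction referenced to DMSO.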

Sequence of Heat shock factor protein 1 (Homo sapiens) (Q00613 whole entry, looked up, the tested form may be a part): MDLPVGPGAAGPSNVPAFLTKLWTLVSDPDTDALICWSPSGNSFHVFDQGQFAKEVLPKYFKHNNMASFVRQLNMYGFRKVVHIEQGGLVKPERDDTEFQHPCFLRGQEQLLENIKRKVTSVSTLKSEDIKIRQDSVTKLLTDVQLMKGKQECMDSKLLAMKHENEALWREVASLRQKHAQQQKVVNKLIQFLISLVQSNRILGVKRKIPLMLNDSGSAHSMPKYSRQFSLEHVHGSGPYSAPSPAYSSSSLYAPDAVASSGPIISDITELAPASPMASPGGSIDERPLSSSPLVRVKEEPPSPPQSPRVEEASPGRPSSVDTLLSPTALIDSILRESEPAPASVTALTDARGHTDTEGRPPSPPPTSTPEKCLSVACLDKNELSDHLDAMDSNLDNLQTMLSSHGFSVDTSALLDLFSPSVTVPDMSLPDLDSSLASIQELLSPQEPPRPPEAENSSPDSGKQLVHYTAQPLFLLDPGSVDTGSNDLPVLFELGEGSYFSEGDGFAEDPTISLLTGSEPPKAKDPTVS
Sequence of Hypoxia-inducible factor 1-alpha (Homo sapiens) (Q16665 whole entry, looked up): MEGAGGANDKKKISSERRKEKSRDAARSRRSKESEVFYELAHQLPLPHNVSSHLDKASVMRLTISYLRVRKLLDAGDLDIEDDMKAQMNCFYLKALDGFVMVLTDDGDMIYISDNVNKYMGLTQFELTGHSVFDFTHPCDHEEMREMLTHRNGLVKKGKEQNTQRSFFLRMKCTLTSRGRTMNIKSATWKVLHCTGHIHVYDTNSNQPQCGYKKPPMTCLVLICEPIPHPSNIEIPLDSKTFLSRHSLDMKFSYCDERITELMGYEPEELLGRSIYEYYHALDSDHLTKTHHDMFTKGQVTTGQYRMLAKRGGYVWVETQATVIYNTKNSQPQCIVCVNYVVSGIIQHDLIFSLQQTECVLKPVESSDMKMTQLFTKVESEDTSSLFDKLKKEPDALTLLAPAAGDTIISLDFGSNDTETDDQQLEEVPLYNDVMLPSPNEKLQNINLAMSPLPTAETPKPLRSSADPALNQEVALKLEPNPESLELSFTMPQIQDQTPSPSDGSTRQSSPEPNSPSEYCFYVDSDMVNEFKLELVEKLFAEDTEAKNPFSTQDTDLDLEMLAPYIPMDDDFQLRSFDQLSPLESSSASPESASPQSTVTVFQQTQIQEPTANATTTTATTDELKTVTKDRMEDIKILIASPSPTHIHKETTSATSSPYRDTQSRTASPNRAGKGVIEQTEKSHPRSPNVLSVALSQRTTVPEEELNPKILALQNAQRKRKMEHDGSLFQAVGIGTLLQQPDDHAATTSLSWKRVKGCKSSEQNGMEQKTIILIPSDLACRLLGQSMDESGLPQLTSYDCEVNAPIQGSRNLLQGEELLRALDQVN
Sequence of Bile acid receptor (Homo sapiens) (Q96RI1 whole entry, looked up): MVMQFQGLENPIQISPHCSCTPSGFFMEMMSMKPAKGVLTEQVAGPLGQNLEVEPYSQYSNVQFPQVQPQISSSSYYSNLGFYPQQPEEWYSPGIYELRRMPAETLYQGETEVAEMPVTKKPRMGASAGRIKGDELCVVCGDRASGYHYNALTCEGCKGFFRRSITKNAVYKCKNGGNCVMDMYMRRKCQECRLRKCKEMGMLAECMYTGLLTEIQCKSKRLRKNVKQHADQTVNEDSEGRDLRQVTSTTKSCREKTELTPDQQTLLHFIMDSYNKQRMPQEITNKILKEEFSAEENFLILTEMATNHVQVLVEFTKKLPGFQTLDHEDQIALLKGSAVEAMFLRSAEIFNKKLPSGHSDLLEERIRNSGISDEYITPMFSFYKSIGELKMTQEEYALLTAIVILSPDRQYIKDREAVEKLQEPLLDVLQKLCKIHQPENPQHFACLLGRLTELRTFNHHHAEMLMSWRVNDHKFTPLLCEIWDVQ
Sequence of Hepatocyte nuclear factor 6 (Homo sapiens) (Q9UBC0 whole entry, looked up, the tested form may be a part): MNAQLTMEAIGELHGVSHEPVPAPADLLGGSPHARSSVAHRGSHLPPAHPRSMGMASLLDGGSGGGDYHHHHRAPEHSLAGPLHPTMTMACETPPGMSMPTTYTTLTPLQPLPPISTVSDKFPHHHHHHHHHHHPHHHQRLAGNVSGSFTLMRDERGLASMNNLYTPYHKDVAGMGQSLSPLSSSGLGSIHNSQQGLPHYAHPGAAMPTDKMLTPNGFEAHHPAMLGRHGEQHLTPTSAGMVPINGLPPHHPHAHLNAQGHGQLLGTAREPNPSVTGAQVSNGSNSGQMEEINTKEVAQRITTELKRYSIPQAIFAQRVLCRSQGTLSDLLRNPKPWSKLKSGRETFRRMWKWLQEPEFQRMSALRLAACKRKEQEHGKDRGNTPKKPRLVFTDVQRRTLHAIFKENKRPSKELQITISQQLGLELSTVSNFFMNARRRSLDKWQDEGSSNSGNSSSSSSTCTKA

Compound | outcome [1] | outcome [2] | outcome [3] | outcome [4] | outcome [5] | outcome [6] | outcome [7] | outcome [8] | outcome [9] | outcome [10] | AC50 [6] | AC50 [3] | AC50 [8] | AC50 [9] | AC50 [7] | AC50 [10]
CCC(=O)/C=C/C1C(C)=CCCC1(C)C (stereo unspecified) | inactive | inactive | inactive | inactive | inactive | inactive | inactive | inactive | inactive | – | – | – | – | – | – | –
CC(=O)OCC=Cc1ccccc1 | inactive | inactive | inactive | inactive | inactive | inactive | inactive | inactive | inactive | inactive | – | – | – | – | – | –
Cc1cccc(C)c1C | inactive | inactive | inactive | inactive | inactive | inactive | inactive | inactive | inactive | – | – | – | – | – | – | –
Cc1ccc2sc3cccc(C)c3c2c1 | inactive | inactive | inactive | inactive | inactive | – | inactive | inactive | inactive | inactive | 52.9 µM (active) | – | – | – | – | –
CC1=CCC2C(C1)C2(C)C (stereo unspecified) | inactive | inactive | inactive | inactive | inactive | inactive | inactive | inactive | inactive | inactive | – | – | – | – | – | –
O=C(Nc1ccccc1)c1cc([N+](=O)[O-])ccc1Cl | inactive | inactive | – | inactive | inactive | – | inactive | – | – | inactive | 24.1 µM (active) | 38.3 µM (active) | 154 µM (active) | 18.5 µM (active) | – | –
O=C(O)c1snc(Cl)c1Cl | inactive | inactive | – | inactive | inactive | inactive | – | – | – | inactive | – | 136 µM (active) | 158 µM (active) | 161 µM (active) | 153 µM (active) | –
CSc1nnc(C(C)(C)C)c(=O)[nH]1 | inactive | inactive | inactive | inactive | inactive | inactive | inactive | inactive | inactive | – | – | – | – | – | – | –
COc1cc2ncnc(Nc3cccc(Cl)c3)c2cc1OC | inactive | inactive | – | inactive | inactive | – | inactive | inactive | – | – | 11.4 µM (active) | 5.56 µM (active) | – | 20.1 µM (active) | – | –
CC(C)(N)CO | inactive | inactive | inactive | inactive | inactive | inactive | inactive | inactive | inactive | inactive | – | – | – | – | – | –
CCCC(C)C=O (stereo unspecified) | inactive | inactive | inactive | inactive | inactive | inactive | inactive | inactive | inactive | inactive | – | – | – | – | – | –
Cc1c(Cl)c(=O)oc2cc(O)ccc12 | inactive | inactive | inactive | inactive | inactive | inactive | inactive | inactive | inactive | – | – | – | – | – | – | 37.3 µM (active)
